Measurements published in PubChem BioAssay (NCI).
The panel holds about 83,000 compounds, 20% with a hit somewhere; the sample as a whole holds those more often.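 The endpoint reported here, percent growth, reads 100 for growth as untreated, 0 for no net growth and -100 for all cells dead.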 A number with no mark means an inactive call. Calls of active or inactive are those of the source. The calls were made as follows: active = growth percent below 10; inactive = the rest.

Columns and labels:
Assay in all cases: NCI-60 one-dose screen, 48 h (100 = growth as untreated, 0 = no growth, -100 = all killed)
Conditions in all cases: 10 µM unless noted
HCT-15 colon = test system: HCT-15 colon
HT29 colon = test system: HT29 colon
SNB-19 CNS = test system: SNB-19 CNS
U251 CNS = test system: U251 CNS
PC-3 prostate = test system: PC-3 prostate
SK-MEL-5 melanoma = test system: SK-MEL-5 melanoma
UACC-62 melanoma = test system: UACC-62 melanoma
LOX IMVI melanoma = test system: LOX IMVI melanoma
SK-MEL-28 melanoma = test system: SK-MEL-28 melanoma

Compound | growth (HCT-15 colon) | growth (HT29 colon) | growth (SNB-19 CNS) | growth (U251 CNS) | growth (PC-3 prostate) | growth (SK-MEL-5 melanoma) | growth (UACC-62 melanoma) | growth (LOX IMVI melanoma) | growth (SK-MEL-28 melanoma)
Cn1cc(-c2nc(-c3c[nH]c4ccccc34)cs2)c2cccnc21 | 30% | 7.8% (active) | 51.6% | 26.6% | 32.5% | 21.6% | 51.4% | 39.4% | 52.4%
CC(C)(C)n1cc(-c2ccnc(NCCCNS(=O)(=O)c3cccc4ccccc34)c2)c(-c2cccc(O)c2)n1 | -19.5% (active) | -20.2% (active) | 56% | 27% | 21.1% | -20% (active) | – | -45.1% (active) | -37.2% (active)
Cc1ccc(-c2nc(/C=N/Nc3cc(C)nc4ccc(Br)cc34)c(C)o2)cc1 | -83.7% (active) | -70% (active) | -48.9% (active) | -76.4% (active) | 5.84% (active) | 63.8% | 86.4% | -88.5% (active) | -13.5% (active)
COc1ccccc1/C=C(/C(=O)c1ccccc1)c1ccccc1 | 93.4% | 110% | 90.8% | 96.4% | 92.2% | 99.1% | – | 87.8% | 108%
CN1CCN(Cc2ccc(NC(=O)c3cncc(C#Cc4c(N)ncc5ccc(C#N)cc45)c3)cc2C(F)(F)F)CC1 | -81.8% (active) | -75.7% (active) | -79.1% (active) | -69.4% (active) | -52.1% (active) | -35.5% (active) | -68.5% (active) | -79.8% (active) | -78.7% (active)
COc1ccc(/C=C/C(=O)c2ccc(NC(=O)c3cc4cc5ccccc5nc4s3)cc2)cc1OC | 104% | 101% | 98.8% | 103% | – | 93.5% | 96.9% | 94% | 105%
CN1CCN(Cc2ccc(NC(=O)c3[nH]ncc3Nc3ccnc4ccsc34)cc2)CC1 | 66.4% | 30.1% | – | 29.2% | 34% | 38.4% | 64.1% | 0.622% (active) | 54.9%
C=C(CN1CCN(c2cccc(C(F)(F)F)n2)CC1)c1ccc(C(=O)Nc2ccccc2N)cc1 | 12.9% | -23.3% (active) | – | 23.1% | 22.6% | -62.2% (active) | 26.9% | 8.1% (active) | –
COc1nc2c(cc1S(=O)(=O)c1ccccc1)CCc1c-2cnn1-c1ccc(Cl)cc1 | 93.8% | 89.3% | – | 92.1% | 88.2% | 94.8% | 88.7% | 96.2% | 88.8%
CCN(C(=O)CN1CCN(c2cc3c(cc2F)c(=O)c(C(=O)O)cn3C2CC2)CC1)c1nc(-c2ccc(OC)cc2)cs1 | 51.5% | 7.28% (active) | 78.2% | – | – | 28.9% | 17.1% | -57.9% (active) | 45.1%
O=c1c2cccc3c(Nc4ccccn4)ccc(c32)c2nc3ccccc3n12 | 59.2% | 64.6% | 89.9% | – | 64% | 51.8% | 64.3% | 69.6% | 101%
CCN(CC)CCCNc1cc(OC)cc2nc3cc(Cl)ccc3nc12 | -11.9% (active) | -9.49% (active) | – | 4.3% (active) | 2.49% (active) | -99.5% (active) | -80.6% (active) | -58.7% (active) | -79.1% (active)
Nc1nc(SCc2ccccc2)c2ncn(C3CCCC3)c2n1 | -58.9% (active) | 114% | – | -25.9% (active) | 83.2% | 94% | 81.4% | 3.63% (active) | 141%
C=C1C(=O)O[C@H]2[C@H]1CC/C(Cn1cc(Cn3ccc4ccccc43)nn1)=C\CC[C@@]1(C)O[C@@H]21 | -34.5% (active) | -13.8% (active) | 71.1% | – | 40.8% | 30.1% | 33.4% | -82.8% (active) | 14%
O=C1/C(=C/c2ccccc2)CN(CCC(=O)N2C/C(=C\c3ccccc3)C(=O)/C(=C/c3ccccc3)C2)C/C1=C\c1ccccc1 | 18.8% | -13.5% (active) | 52.9% | – | 51.3% | 60.5% | – | -51.4% (active) | 91.9%
O=C1C=CC(=O)c2c1nc1n2CCCC1 | 103% | 35.5% | 63.9% | – | 89.7% | 22% | – | 48.8% | 68.3%
C=CC[N+]1(CCO)CCN=C1CCCCCCCCCCCCC (stereo not drawn) | -74.5% (active) | -92.2% (active) | – | -87.8% (active) | -29.9% (active) | -95% (active) | -96.5% (active) | -87.9% (active) | -69.5% (active)
CCOC(=O)C(=Cc1ccccc1F)C(=O)OCC | 86.9% | 103% | 104% | – | 87.6% | 92.8% | 94.9% | 86.4% | 104%
CCOC(=O)c1cnc2cc(Cl)c(F)cc2c1Nc1cccc(NS(C)(=O)=O)c1 | 89.3% | 122% | 93.9% | – | 101% | 98.3% | 87.8% | 91.2% | 114%
CN1CCN(Cc2ccc(NC(=O)c3[nH]ncc3Nc3ncnc4sccc34)cc2)CC1 | 7.97% (active) | 17% | – | 16.4% | 6.12% (active) | -5.05% (active) | 8.83% (active) | -1.47% (active) | 17.8%
CC(=O)OCC1OC(OC2=C(CC=C(Cl)Cl)C(=O)c3ccccc3C2=O)C(OC(C)=O)C(OC(C)=O)C1OC(C)=O (stereo not drawn) | 56.9% | 90.8% | 99.3% | – | 47.4% | 66.3% | 86.1% | 39.9% | 91.4%
C=C1CC2(OC1=O)C(=O)N(CCCCCCCCCCCCN1C(=O)C3(CC(=C)C(=O)O3)c3ccccc31)c1ccccc12 (stereo not drawn) | 65% | 86.7% | 89.5% | – | 64.7% | 86.4% | 78.9% | 4.86% (active) | 89.3%
COc1cnc2c(c1)C(=O)c1c-2n(CCCN2CCNCC2)c(=O)c2cc([N+](=O)[O-])ccc12 | -80.7% (active) | -80% (active) | -40.7% (active) | -93.3% (active) | – | -7.99% (active) | -82% (active) | -86.5% (active) | -76.6% (active)

Compound | growth (HCT-15 colon) | growth (HT29 colon) | growth (SNB-19 CNS) | growth (U251 CNS) | growth (PC-3 prostate) | growth (SK-MEL-5 melanoma) | growth (UACC-62 melanoma) | growth (LOX IMVI melanoma) | growth (SK-MEL-28 melanoma)
CCc1ccccc1NC(=O)c1sc2nc3c(cc2c1N)C(=O)CCC3 | 31.2% | 8.59% (active) | 68.9% | – | 18% | 30.7% | 34.3% | 42.6% | 43.7%
CCN(CC)CCCC(C)N/C(=C1\C(=O)NC(=O)\C1=C(/NC(C)CCCN(CC)CC)c1cccc(OC)c1)c1cccc(OC)c1 (stereo not drawn) | 5.33% (active) | -54.8% (active) | 23.6% | – | – | -91% (active) | -14.7% (active) | -68.5% (active) | -83% (active)
Cc1ccc2c(c1)O/C(=C\c1cccc(OCC(=O)c3ccccc3)c1)C2=O | 69.8% | 118% | – | 96.5% | 358% | 87.3% | 66.1% | 101% | 110%
CC[C@H](Nc1nc(N)nc(C)c1C#N)c1nc2cccc(NCc3ccc(C(=O)NO)cc3)c2c(=O)n1-c1ccccc1 | 38.7% | 3.55% (active) | 7.28% (active) | – | 5.79% (active) | -13.2% (active) | -28.6% (active) | -52.6% (active) | -0.295% (active)
CCCCCCCCCCNC(=O)CCl | 72.4% | 84.2% | – | 69.8% | 66.1% | 72.9% | 73.8% | 50.9% | 105%
Cc1ccc2c(c1)n([O-])c1cc(Cl)ccc1[n+]2=O | 119% | 112% | – | 110% | 93.6% | 107% | 89% | 129% | 133%
COC1C/C(=N\O)C2OC(c3ccccc3)OCC2O1 (stereo not drawn) | 97.8% | 113% | 94.3% | – | 100% | 102% | 96.5% | 101% | 101%
COc1ccc(Cl)cc1Nc1nc(C(F)(F)F)ccc1C(=O)N/N=C/c1cccnc1 | 29.1% | 49.6% | – | 40.4% | 43.7% | 22.2% | 50.9% | 36.3% | 59.9%
c1ccc2c(Nc3cccc4ccccc34)cccc2c1 | 35.1% | 15.8% | – | – | 65.2% | 71% | 23.7% | 52.6% | 61.5%
CCC(=O)OCc1cccc(OC)c1 | 92.2% | 90% | – | 93.2% | 86.5% | 104% | 95.8% | 92.1% | 107%
O=C1Nc2ccc(Br)cc2C12CC(c1ccccc1)=NN2 (stereo not drawn) | 32.7% | 12.1% | 69.1% | – | – | 23.9% | 48.2% | 51.9% | 56.2%
Cc1cc(=O)oc2cc(Oc3nc(-c4ccc(Cl)cc4)cn4c(-c5ccc(Cl)cc5)cnc34)ccc12 | 63.8% | 47.7% | – | 88.1% | 87.9% | 84.4% | 99.3% | 84.4% | 38.3%
Nc1nc2ccc(-c3nc4ccc5[nH]ncc5c4c4c3CCC4)cc2s1 | 11.3% | 8.06% (active) | 42.6% | – | 23.1% | 1.24% (active) | -46.2% (active) | 19.6% | 44.5%
CCOC(=O)Cc1cnn(C)c1NC(=O)c1ccc(Cl)cc1NC(C)=O | 110% | 110% | – | 111% | 94.6% | 95.3% | 99.7% | 107% | 130%
O=C(/C=C/c1ccc(Cl)cc1)c1ccc(O)c(CN2CCN(c3cc4c(cc3F)c(=O)c(C(=O)O)cn4C3CC3)CC2)c1 | 45.4% | 33.8% | 33.2% | – | – | 29.8% | 38.2% | 38.6% | 62.1%
CC(C)CC(CC1=CCC2CC1C2(C)C)C1=C(O)C(C)(C)C(=O)C(C)(C)C1=O (stereo not drawn) | 13.5% | 1.62% (active) | 16% | – | 5.09% (active) | -31.2% (active) | 9.64% (active) | 6% (active) | 28.8%
O=C(/C=C\c1ccc2ccccc2n1)c1cc(Cl)ccc1O | 73.6% | 71.6% | – | 44.3% | 90.9% | 97% | 71.4% | 40.8% | 99.6%
O=C1CC(c2nc3ccccc3[nH]2)CN1C1CCCCC1 (stereo not drawn) | 105% | 102% | 110% | – | 93.3% | 101% | 104% | 93.9% | 112%
O=C(O)c1cccc2c1-c1ccccc1C2=O | 95.7% | 103% | – | 95.7% | 94% | 102% | – | 97.5% | 109%
CCCCNc1ccc2c3c1cccc3c(=O)n1c3ccccc3nc21 | 76.2% | 80.4% | 101% | – | 85.5% | 75.5% | 85.9% | 75.9% | 103%
CC[C@H](CO)Nc1nc(NCc2ccccc2)n2ncc(C(C)C)c2n1 | 2.45% (active) | 3.07% (active) | – | 5.23% (active) | – | -17.6% (active) | -41.8% (active) | 4.45% (active) | -16.9% (active)
COc1ccc(-n2cc(-c3ccccc3)c3c(SCC(=O)N/N=C/c4ccc([N+](=O)[O-])cc4)ncnc32)cc1 | 108% | 114% | 99.7% | – | 96.4% | 100% | 97.5% | 94.2% | 110%
